# Measurements from PubChem BioAssay (NCI).
# Several values for one entry are separate records, joined by “and”; a condition that tells them apart may be missing. Equal entries are not always repeated. The panel holds about 79,000 compounds, 15% with a hit somewhere; the sample as a whole holds those more often. A structure can be active in one record and inactive in another. Activity calls are given as the source filed them. Rule as the data show it: active = growth inhibition above about 70%; inactive = the rest.
# Columns and labels:
# [1] = NCI Yeast Anticancer Drug Screen. Data for the rad52 strain (AID 147);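 also: 0% = growth of vehicle-treated control cultures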; settings: S. cerevisiae rad52 mutant growth inhibition, stronger effect = higher value
# Method in brief: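 Measured: yeast growth inhibition. System: strain with a defined DNA damage repair alteration. Reference: vehicle-treated control cultures.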
# [2] = NCI Yeast Anticancer Drug Screen. Data for the wt1 strain (AID 149);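 also: 0% = growth of vehicle-treated wt1 cultures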; settings: S. cerevisiae wt1 strain (SPY 50644) growth inhibition, stronger effect = higher value
# Method in brief: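 Vehicle-normalised growth inhibition; strain wt1; compound exposure.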
# [3] = NCI Yeast Anticancer Drug Screen. Data for the rad50EPP+ strain (AID 151);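 also: 0% = growth of vehicle-treated control cultures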; settings: S. cerevisiae rad50 mutant strain, stronger effect = higher value
# Method in brief: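 One strain with a rad50 alteration (rad50EPP+) was compound-treated, its growth then compared to that of vehicle controls.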
# [4] = NCI Yeast Anticancer Drug Screen. Data for the mgt1 strain (AID 153); settings: S. cerevisiae mgt1 mutant growth inhibition, stronger effect = higher value
# Method in brief: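 After exposure of the mgt1 yeast mutant to compound, growth was measured and reported as inhibition compared with vehicle controls.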
# [5] = NCI Yeast Anticancer Drug Screen. Data for the rad50 strain (AID 155);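 also: 0% = growth of vehicle-only cultures of the same strain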; settings: S. cerevisiae rad50 strain growth inhibition, stronger effect = higher value
# Method in brief: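 A DNA repair-deficient yeast mutant serves as the test organism; compound-induced growth inhibition is calculated against vehicle-treated cells.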
# [6] = NCI Yeast Anticancer Drug Screen. Data for the mec2-1 strain (AID 157); settings: S. cerevisiae mec2-1 strain, stronger effect = higher value
# Method in brief: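 Test agents were screened against the mec2-1 yeast strain, with defined DNA repair or cell cycle alteration. Growth was scored as inhibition against vehicle-only controls.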
# [7] = NCI Yeast Anticancer Drug Screen. Data for the sgs1 mgt1 strain (AID 161);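 also: 0% = growth of cultures given vehicle only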; settings: S. cerevisiae sgs1 mgt1 strain, stronger effect = higher value
# Method in brief: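 Inhibition of yeast growth, normalised to vehicle-treated controls, is reported for a strain bearing genetic alterations in DNA damage repair.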
# [8] = NCI Yeast Anticancer Drug Screen. Data for the CLN2oe strain (AID 163);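 also: 0% = growth of vehicle-only control cultures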; settings: S. cerevisiae CLN2oe strain, stronger effect = higher value
# Method in brief: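 Here, growth inhibition in a cell-cycle-altered yeast strain after compound exposure was quantified against vehicle control growth.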
# [9] = NCI Yeast Anticancer Drug Screen. Data for the cln2 rad14 strain (AID 165);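 also: 0% = growth equal to vehicle treated cultures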; settings: S. cerevisiae cln2 rad14 strain, at 50.0 µM, stronger effect = higher value
# Method in brief: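 Growth of compound-exposed yeast (cln2 rad14 genotype) measured and expressed as inhibition relative to vehicle.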
# [10] = NCI Yeast Anticancer Drug Screen. Data for the bub3 strain (AID 167); settings: S. cerevisiae bub3 mutant strain, stronger effect = higher value
# Method in brief: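 Inhibition values come from growth of compound-treated mutant yeast normalised to vehicle-treated controls.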
# [11] = NCI Yeast Anticancer Drug Screen. Data for the wt2 strain (AID 169);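 also: 0% = growth of vehicle-treated yeast cultures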; settings: S. cerevisiae wt2 strain growth inhibition, stronger effect = higher value
# Method in brief: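 Genetically defined yeast strains from a DNA-repair/cell-cycle panel were used. Compound-exposed yeast growth was measured, and the inhibition was calculated relative to vehicle treatment.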
# [12] = NCI Yeast Anticancer Drug Screen. Data for the mlh1 strain (AID 171);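 also: 0% = growth of vehicle-treated control cultures of the same strain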; settings: S. cerevisiae mlh1 strain growth inhibition, stronger effect = higher value
# Method in brief: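 Here the genetically defined yeast mutant is grown with each compound, and the extent to which its growth falls below that of vehicle-exposed cells is reported.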
# [13] = NCI Yeast Anticancer Drug Screen. Data for the sgs1 strain (AID 173);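 also: 0% = growth of vehicle-only control cultures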; settings: S. cerevisiae sgs1 mutant, stronger effect = higher value
# Method in brief: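 Relative growth inhibition, referenced to vehicle, was determined in a yeast strain with a defined alteration affecting DNA damage repair or cell cycle control after compound exposure.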
# [14] = NCI Yeast Anticancer Drug Screen. Data for the mlh1 rad18 strain (AID 175); settings: S. cerevisiae mlh1 rad18 strain growth inhibition, stronger effect = higher value
# Method in brief: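 In this whole-cell yeast screen, a strain with altered DNA damage repair is challenged with compound, and its growth is measured against matched vehicle-treated controls.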
# [15] = NCI Yeast Anticancer Drug Screen. Data for the rad18 strain (AID 177); settings: S. cerevisiae rad18 mutant growth inhibition, stronger effect = higher value
# Method in brief: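 Screen uses a yeast strain with a defined lesion in DNA damage repair; compound effect is read as loss of growth compared to untreated vehicle cultures.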
# [16] = at 5.0 µM (retest, dose inferred, filed as 0.5)
# [17] = at 50.0 µM (retest, dose inferred, filed as 5.0)
smiles,measurement,setting,value
Oc1cccc2cccnc12,growth inhibition,[1]; at 1.2 µM,20% (inactive)
same,growth inhibition,[1]; at 3.7 µM,91% (active)
same,growth inhibition,[1]; at 11.0 µM,93% (active)
same,growth inhibition,[1]; at 33.0 µM,94% (active)
same,growth inhibition,[1]; at 100.0 µM,96% (active)
same,growth inhibition,[2]; at 1.2 µM,27% (inactive)
same,growth inhibition,[2]; at 3.7 µM,95% (active)
same,growth inhibition,[2]; at 11.0 µM,99% (active)
same,growth inhibition,[2]; at 33.0 µM,99% (active)
same,growth inhibition,[2]; at 100.0 µM,98% (active)
same,growth inhibition,[3]; at 1.2 µM,-11% (inactive)
same,growth inhibition,[3]; at 3.7 µM,93% (active)
same,growth inhibition,[3]; at 11.0 µM,94% (active)
same,growth inhibition,[3]; at 33.0 µM,94% (active)
same,growth inhibition,[3]; at 100.0 µM,95% (active)
same,growth inhibition,[4]; at 1.2 µM,4% (inactive)
same,growth inhibition,[4]; at 3.7 µM,91% (active)
same,growth inhibition,[4]; at 11.0 µM,96% (active)
same,growth inhibition,[4]; at 33.0 µM,98% (active)
same,growth inhibition,[4]; at 100.0 µM,97% (active)
same,growth inhibition,[5]; at 1.2 µM,18% (inactive)
same,growth inhibition,[5]; at 3.7 µM,85% (active)
same,growth inhibition,[5]; [16],78% (active) and 97% (active) and 96% (active)
same,growth inhibition,[5]; at 11.0 µM,97% (active)
same,growth inhibition,[5]; at 33.0 µM,97% (active)
same,growth inhibition,[5]; [17],99% (active)
same,growth inhibition,[5]; at 50.0 µM,99.1% (active) [middle of 4 runs]
same,growth inhibition,[5]; at 100.0 µM,96% (active)
same,growth inhibition,[6]; at 1.2 µM,6% (inactive)
same,growth inhibition,[6]; at 3.7 µM,85% (active)
same,growth inhibition,[6]; at 11.0 µM,97% (active)
same,growth inhibition,[6]; at 33.0 µM,99% (active)
same,growth inhibition,[6]; [17],99% (active) and 100% (active)
same,growth inhibition,[6]; at 50.0 µM,99.1% (active) [middle of 4 runs]
same,growth inhibition,[6]; at 100.0 µM,98% (active)
same,growth inhibition,[7]; [17],-41% (inactive) and 100% (active) and 99% (active)
same,growth inhibition,[7]; at 50.0 µM,95.5% (active) [middle of 5 runs]
same,growth inhibition,[8]; at 1.2 µM,-19% (inactive)
same,growth inhibition,[8]; at 3.7 µM,86% (active)
same,growth inhibition,[8]; at 11.0 µM,84% (active)
same,growth inhibition,[8]; at 33.0 µM,94% (active)
same,growth inhibition,[8]; at 100.0 µM,92% (active)
same,growth inhibition,[9],95.5% (active) [middle of 5 runs]
same,growth inhibition,[10]; at 1.2 µM,-2% (inactive)
same,growth inhibition,[10]; at 3.7 µM,63% (inactive)
same,growth inhibition,[10]; at 11.0 µM,97% (active)
same,growth inhibition,[10]; at 33.0 µM,98% (active)
same,growth inhibition,[10]; [17],-8% (inactive) and 100% (active) and 99% (active)
same,growth inhibition,[10]; at 50.0 µM,98.7% (active) [middle of 5 runs]
same,growth inhibition,[10]; at 100.0 µM,98% (active)
same,growth inhibition,[11]; at 1.2 µM,17% (inactive)
same,growth inhibition,[11]; at 3.7 µM,84% (active)
same,growth inhibition,[11]; at 11.0 µM,90% (active)
same,growth inhibition,[11]; at 33.0 µM,95% (active)
same,growth inhibition,[11]; at 100.0 µM,98% (active)
same,growth inhibition,[12]; at 1.2 µM,1% (inactive)
same,growth inhibition,[12]; at 3.7 µM,74% (active)
same,growth inhibition,[12]; at 11.0 µM,97% (active)
same,growth inhibition,[12]; at 33.0 µM,98% (active)
same,growth inhibition,[12]; at 100.0 µM,98% (active)
same,growth inhibition,[13]; at 1.2 µM,47% (inactive)
same,growth inhibition,[13]; at 3.7 µM,94% (active)
same,growth inhibition,[13]; at 11.0 µM,97% (active)
same,growth inhibition,[13]; at 33.0 µM,98% (active)
same,growth inhibition,[13]; at 100.0 µM,97% (active)
same,growth inhibition,[14]; [16],75% (active) [middle of 5 runs]
same,growth inhibition,[14]; [17],99% (active) and 96% (active)
same,growth inhibition,[14]; at 50.0 µM,98.2% (active) [middle of 4 runs]
same,growth inhibition,[15]; at 1.2 µM,30% (inactive)
same,growth inhibition,[15]; at 3.7 µM,95% (active)
same,growth inhibition,[15]; at 11.0 µM,97% (active)
same,growth inhibition,[15]; at 33.0 µM,97% (active)
same,growth inhibition,[15]; at 100.0 µM,97% (active)
